CASP6 VEID inh = inhibitors of human caspase-6; P55212; purified caspase-6, Z-VEID-R110 cleavage fluorescence; 0.53% of 350,000 active; AID 686996; inhibition, % at 12.5 µM;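 active means mean inhibition across replicates at least about 35%, with every replicate also reaching that limit, limit read from the data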;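 further: 0% = median of neutral control wells and 100% = no fluorescence left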
RAD52 inh = inhibitors of human RAD52 DNA annealing; P43351; AID 651710; inhibition, % at 18.7 µM; 0.46% of 360,000 active; recombinant RAD52 DNA annealing, FRET fluorescence;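 active means every replicate showing at least 50% inhibition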
miR-122 sensor = miR-122 inhibition in Huh7 cells; activation (reporter increase), % at 12.5 µM; 0.3% of 340,000 active; Huh7 miR-122 Renilla luciferase sensor, 48 h; neutral wells = 0, positive control = 100;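 active means mean replicate activation score at least 90 and every replicate individually at or above 90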;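 further: higher luciferase means less miR-122 activity so hits act as miR-122 inhibitors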
AF4-AF9 inh = blocks AF4 peptide binding to human AF9; AlphaScreen, biotin-AF4 peptide binding to FLAG-AF9; 0.47% of 350,000 active; inhibition, % at 10 µM;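 active means every replicate reaching a set inhibition limit, whatever the replicate mean, cut at about 25% in these data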;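 further: 0% = plate neutral control median and 100% = total signal loss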
Target sequence (P42568 whole entry, looked up): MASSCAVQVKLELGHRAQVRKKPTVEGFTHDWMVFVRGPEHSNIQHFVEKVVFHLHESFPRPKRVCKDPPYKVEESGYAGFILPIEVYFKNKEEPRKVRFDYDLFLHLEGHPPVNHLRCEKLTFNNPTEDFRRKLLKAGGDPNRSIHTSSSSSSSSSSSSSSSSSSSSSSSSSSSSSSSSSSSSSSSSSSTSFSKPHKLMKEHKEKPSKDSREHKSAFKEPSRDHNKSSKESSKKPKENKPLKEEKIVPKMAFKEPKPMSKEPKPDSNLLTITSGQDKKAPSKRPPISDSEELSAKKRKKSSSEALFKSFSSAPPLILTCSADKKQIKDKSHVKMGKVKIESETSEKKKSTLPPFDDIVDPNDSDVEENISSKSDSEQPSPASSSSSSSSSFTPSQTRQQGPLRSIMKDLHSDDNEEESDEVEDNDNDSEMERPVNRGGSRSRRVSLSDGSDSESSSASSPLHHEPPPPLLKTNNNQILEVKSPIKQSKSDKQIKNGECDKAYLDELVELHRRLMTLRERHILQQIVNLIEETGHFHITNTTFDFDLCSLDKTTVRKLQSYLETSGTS
NSD2 HMT inh = NSD2 (human) methyltransferase inhibition; 0.54% of 310,000 active; AID 743445; inhibition, % at 12.5 µM; NSD2 peptide methylation, AlphaScreen, 120 min; O96028; in the data active means inhibition above about 50%
* marks the source's active call; other numbers are inactive results; nt = no result shown; ! = not active in a repeat; [ ] = dose if it differs, or a comment. Most compounds without a hit are left out; they make up all but 1.5% or so of the library.

SMILES | CASP6 VEID inh | RAD52 inh | miR-122 sensor | AF4-AF9 inh | NSD2 HMT inh
CCOC(=O)CN1C(=O)C(=O)N(Cc2c(Cl)cccc2Cl)C1=O | -2.1 | 6.7 | -3.9 | 1.0 | -2.0
CCC(=O)N1[C@H](C#N)[C@@H](c2ccccc2-c2ccccc2)[C@@H]1CO | 3.4 | -8.4 | nt | -2.1 | nt
Cc1cccc(OCCC(=O)NNC(=O)Cn2nc(C)cc2C)c1 | 1.7 | 0.7 | nt | -1.1 | -1.7
C[C@H]1CN([C@@H](C)CO)C(=O)c2cc(-c3ccncc3)cnc2O[C@H]1CN(C)S(=O)(=O)c1ccc(F)cc1 | -0.1 | -3.6 | 7.5[16.7 µM] | -2.8 | nt
O=C(Nc1ccc(OC(F)F)c(Cl)c1)C(c1ccccc1)c1ccccc1 | -0.2 | -1.2 | nt | -1.2 | -0.7
COc1ccc(/C=C2\SC(=S)N(CCCC(=O)NC34CC5CC(CC(O)(C5)C3)C4)C2=O)cc1 | 0.6 | -3.6 | nt | 2.6 | nt
COCC(=O)N(C)C[C@@H]1Oc2ncc(C#Cc3cccnc3)cc2C(=O)N([C@H](C)CO)C[C@H]1C | -0.5 | -0.4 | 112.7*[16.7 µM] | -6.5 | nt
C[C@H](O)C#Cc1cnc2c(c1)C(=O)N([C@@H](C)CO)C[C@H](C)[C@@H](CN(C)CC1CCCCC1)O2 | 1.1 | -14.7 | -3.4[16.7 µM] | 2.0 | nt
O=C(Nc1ccc(S(=O)(=O)NCCc2ccccc2)cc1)c1ccc(Br)o1 | nt | nt | 200.9* | nt | 0.1
COC1=CC(=O)C(C2CC(=O)c3c(O)cc(O)cc3O2)=CC1=O (configuration not stated) | 44.3* | -12.3 | nt | -11.5 | 14.6
COc1ccc2c3c(n(C)c2c1)[C@H](CO)N(Cc1ccncc1)CC31CCN(C(=O)C2CCCCC2)CC1 | -1.4 | -96.9 | nt | 30.6* | nt
C[C@H]1CN([C@@H](C)CO)C(=O)c2cc(N(C)C)ccc2O[C@@H]1CN(C)Cc1ccc(-c2ccccc2)cc1 | 0.8 | 9.7 | 7.2[16.7 µM] | 40.3* | nt
Cc1ccc(N2CC(C(=O)Nc3nccs3)CC2=O)cc1Cl (configuration not stated) | nt | nt | 95.9* | nt | -5.0
C/C=C/c1ccccc1[C@H]1[C@@H](C#N)N(c2ncc(CC)s2)[C@@H]1CO | 2.6 | 64.6* | nt | 3.0 | nt
S=c1[nH]nc(-c2ccncc2)n1/N=C/C=C/c1ccco1 | 51.3* | -23.6 | nt | -5.5 | 25.4
Cc1cc(N)n(-c2ccc(Oc3ccccc3)c(S(=O)(=O)O)c2)n1 | 38.0* | -24.0 | 1.3 | 1.2 | 37.8
O=C(N[C@H]1CC[C@@H](CCn2cc(-c3cccnc3)nn2)O[C@H]1CO)c1ccccc1F | 2.3 | -1.2 | -1.7[16.7 µM] | 5.3 | nt
COc1ccc(NC(=O)NC[C@H]2CC[C@H]3[C@H](CN3Cc3ccccc3C(=O)O)O2)cc1 | -1.9 | 54.4* | nt | 16.3 | nt
COc1ccc(-c2cc(-c3ccco3)[nH]c(=O)c2C#N)cc1OC | 38.1* | -162.9 | -4.3 | 3.0 | nt
O=C(COC(=O)/C=C/c1ccco1)Nc1ncc(Cl)cc1Cl | 43.9* | -43.4 | 0.1 | -1.7 | -0.2
Cc1cc(C2C(C#N)=C(N)OC3=C2C(=O)CCC3)c(C)s1 (configuration not stated) | nt | nt | 4.7 | nt | 5.7
COc1ccc(-c2ccc(C3[C@@H]4CN(S(=O)(=O)c5cccc(C)c5)C[C@H]3N4)cc2)cc1 (some centres not stated) | 4.5 | 70.7*! | nt | -4.0 | nt
COc1ccc2c3c(n(C)c2c1)[C@@H](CO)N(Cc1ccccc1OC)CC31CCN(C)CC1 | nt | -20.5 | nt | 26.3* | nt
Cc1ccccc1-c1ccc([C@H]2[C@H](CO)N3CCCCN(S(=O)(=O)Cc4ccccc4)C[C@@H]23)cc1 | -2.1 | 55.5* | 0.4[16.7 µM] | 4.2 | nt
O=C(c1ccc([N+](=O)[O-])cc1)N1CCc2ccccc21 | 0.0 | -10.0 | nt | 47.0* | 0.0
SMILES | CASP6 VEID inh | RAD52 inh | miR-122 sensor | AF4-AF9 inh | NSD2 HMT inh
CN(C)c1ccc(N=Cc2cccn2C)cc1 | 1.1 | 15.1 | 0.4 | 50.1* | nt
N#Cc1ccc(NC(=S)/N=C(\N)c2ccccc2)cc1 | 0.0 | 3.1 | 0.9 | 2.4 | nt
O=c1cc(SCc2ccccc2)nc[nH]1 | -1.9 | -6.8 | -1.4 | 38.5* | -5.2
CN1C(=O)c2cc(NC(=O)NCc3ccccc3)ccc2OC[C@H]2O[C@H](CC(=O)NCC3CCCCC3)CC[C@H]21 | -3.9 | 5.3 | 44.4[16.7 µM] | -12.3 | nt
O=C(O)c1ccc(NS(=O)(=O)c2cccc3cccnc23)cc1 | -0.4 | -15.0 | 5.1 | -3.8 | nt
O=C(C[C@@H]1CC[C@H]2[C@@H](COC[C@@H](O)CN2Cc2cc(F)ccc2F)O1)NCc1ccc(Cl)cc1 | nt | nt | -4.0[16.7 µM] | nt | nt
c1cc(CNCCCN2CCOCC2)ccn1 | nt | nt | -16.1 | nt | nt
COc1ccc(S(=O)(=O)Nc2ccc3c(c2)C(=O)N([C@@H](C)CO)C[C@H](C)[C@H](CN(C)S(=O)(=O)c2ccccc2)OCCCC[C@@H](C)O3)cc1 | 0.8 | 6.8 | nt | -1.2 | nt
COc1ccc(-c2cn(CC[C@@H]3CC[C@H](NC(=O)Nc4ccc(F)cc4)[C@H](CO)O3)nn2)cc1 | -1.6 | -2.4 | nt | -2.8 | nt
O=C(CSc1nccc(=O)[nH]1)NCc1ccco1 | 42.5* | -25.2 | 1.8 | 1.6 | nt
S=c1[nH]c2ccccc2n1CCOc1ccccc1 | 0.9 | -7.1 | 11.2 | 2.5 | 0.6
COc1ccc(F)cc1S(=O)(=O)NC1CCCCCC1 | nt | nt | 104.7* | nt | nt
CN(C)C(CNC(=O)c1ccc(Br)cc1)c1ccco1 (configuration not stated) | -0.7 | -9.4 | nt | 1.2 | -1.9
COc1ccccc1CNC(=O)COC(=O)c1ccc([N+](=O)[O-])o1 | 35.3* | -15.4 | 0.7 | -1.2 | 0.0
COP(=O)(OC)c1ccc(NCc2cc(O)ccc2O)cc1 | 53.1* | -3.4 | nt | -8.8 | 26.3
CCOC(=O)c1c(NC(=O)C2CC2)sc2c1CC(C)(C)OC2 | -3.4 | -5.9 | 0.2 | -0.7 | -5.4
COCc1nnc(NC(=O)C2CC(=O)N(c3ccc(C)c(Cl)c3)C2)s1 (configuration not stated) | -2.5 | -16.8 | nt | -1.3 | -1.0
CCOC(=O)c1c(C)oc2c1cc(NS(=O)(=O)c1ccc(C(=O)O)cc1)c1ccccc12 | 61.7* | -26.0 | 0.3 | 2.8 | 49.6
COc1ccc(NC(=O)N2CCCCN3[C@@H](CO)[C@H](c4ccc(C5=CCCCC5)cc4)[C@@H]3C2)cc1 | -1.3 | 71.2* | 0.7[16.7 µM] | 21.0 | nt
COc1ccccc1N(CC(=O)N1CCCCC1C)S(=O)(=O)c1ccc(Cl)cc1 (configuration not stated) | 4.5 | -6.7 | 128.3* | -3.4 | -4.1

High-throughput results deposited in PubChem BioAssay by Broad Institute.
